In PubChem BioAssay AID1159580 (chemical genetic matrix, 2015):
Several values for one entry are separate records, joined by “and”; a condition that tells them apart may be missing. Equal entries are not always repeated. The campaign covered roughly 5,500 compounds. About 2,000 (36%) were called active. Another 18% or so got no clear call; they are omitted. No stated cut-off is given here; in the data, active means normalized growth mostly below about 0.91 (no sharp cut-off); inconclusive means no clear call, values can overlap the other calls; inactive means mostly above about 0.92. The list shows a part of the results.

Experiment: chemical genetic growth profiling, strain panel (AID 1159580);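 further: tested at 20 µM; growth read once vehicle control cultures reached saturation at 30 °C; 1 = growth at the plate median or of vehicle wells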
Conditions: growth OD

Measured: normalized growth

CC(=O)N1CCCC1C(=O)O (configuration not stated)
inactive: S. cerevisiae deletion strains, locus YAL013W, strain DEP1, stronger effect = lower value 1.01 | S. cerevisiae deletion strains, locus YBR021W, strain FUR4, stronger effect = lower value 0.977 | S. cerevisiae deletion strains, locus YBR229C, strain ROT2, stronger effect = lower value 1.01 | S. cerevisiae deletion strains, locus YCL029C, strain bik1, stronger effect = lower value 1.03 | S. cerevisiae deletion strains, locus YDL035C, strain GPR1, stronger effect = lower value 1.02 | S. cerevisiae deletion strains, locus YDL074C, strain BRE1, stronger effect = lower value 1.02 | S. cerevisiae deletion strains, locus YDL101C, strain DUN1, stronger effect = lower value 1.01 | S. cerevisiae deletion strains, locus YDL134C, strain PPH21, stronger effect = lower value 1.01 | S. cerevisiae deletion strains, locus YDL185W, strain tfp1, stronger effect = lower value 1.02 | S. cerevisiae deletion strains, locus YDL192W, strain arf1, stronger effect = lower value 1.03 | S. cerevisiae deletion strains, locus YDR101C, strain arx1, stronger effect = lower value 1.02 | S. cerevisiae deletion strains, locus YDR150W, strain NUM1, stronger effect = lower value 1.01 | S. cerevisiae deletion strains, locus YDR162C, strain NBP2, stronger effect = lower value 1.01 | S. cerevisiae deletion strains, locus YDR318W, strain mcm21, stronger effect = lower value 1.02 | S. cerevisiae deletion strains, locus YDR388W, stronger effect = lower value 1.02 | S. cerevisiae deletion strains, locus YDR502C, strain sam2, stronger effect = lower value 1.02 | S. cerevisiae deletion strains, locus YEL061C, strain CIN8, stronger effect = lower value 1.01 | S. cerevisiae deletion strains, locus YER110C, stronger effect = lower value 1.03 | S. cerevisiae deletion strains, locus YER155C, strain BEM2, stronger effect = lower value 1 | S. cerevisiae deletion strains, locus YER167W, strain BCK2, stronger effect = lower value 1.01 | S. cerevisiae deletion strains, locus YGL078C, strain dbp3, stronger effect = lower value 1.02 | S. cerevisiae deletion strains, locus YGL086W, strain mad1, stronger effect = lower value 1.01 | S. cerevisiae deletion strains, locus YGL248W, strain PDE1, stronger effect = lower value 1.01 | S. cerevisiae deletion strains, locus YGR078C, strain PAC10, stronger effect = lower value 1 | S. cerevisiae deletion strains, locus YGR135W, strain pre9, stronger effect = lower value 1.02 | S. cerevisiae deletion strains, locus YGR229C, strain SMI1, stronger effect = lower value 0.99 | S. cerevisiae deletion strains, locus YGR252W, strain gcn5, stronger effect = lower value 1.03 | S. cerevisiae deletion strains, locus YHR030C, strain SLT2, stronger effect = lower value 1.01 and 0.953 | S. cerevisiae deletion strains, locus YHR079C, strain IRE1 (second series), stronger effect = lower value 1.02 | S. cerevisiae deletion strains, locus YHR079C, strain IRE1, stronger effect = lower value 0.975 | S. cerevisiae deletion strains, locus YHR094C, strain hxt1, stronger effect = lower value 1.02 | S. cerevisiae deletion strains, locus YHR129C, strain ARP1, stronger effect = lower value 1.01 | S. cerevisiae deletion strains, locus YHR200W, strain rpn10, stronger effect = lower value 1.03 | S. cerevisiae deletion strains, locus YIL066C, strain RNR3, stronger effect = lower value 1.02 | S. cerevisiae deletion strains, locus YIL073C, strain SPO22, stronger effect = lower value 1.08 | S. cerevisiae deletion strains, locus YIL125W, strain kgd1, stronger effect = lower value 1.02 | S. cerevisiae deletion strains, locus YIR030C, strain dcg1, stronger effect = lower value 1.02 | S. cerevisiae deletion strains, locus YJL095W, strain BCK1, stronger effect = lower value 1.01 and 0.981 | S. cerevisiae deletion strains, locus YJL134W, strain LCB3, stronger effect = lower value 1.01 | S. cerevisiae deletion strains, locus YJL168C, strain set2, stronger effect = lower value 1.02 | S. cerevisiae deletion strains, locus YJL187C, strain SWE1 (second series), stronger effect = lower value 1.02 | S. cerevisiae deletion strains, locus YJR043C, strain POL32, stronger effect = lower value 0.995 | S. cerevisiae deletion strains, locus YJR066W, strain TOR1, stronger effect = lower value 0.872 | S. cerevisiae deletion strains, locus YJR075W, strain HOC1, stronger effect = lower value 1 | S. cerevisiae deletion strains, locus YKL009W, strain mrt4, stronger effect = lower value 1.02 | S. cerevisiae deletion strains, locus YKL068W, stronger effect = lower value 1.03 | S. cerevisiae deletion strains, locus YKL085W, strain MDH1 (second series), stronger effect = lower value 1.01 | S. cerevisiae deletion strains, locus YKL085W, strain MDH1, stronger effect = lower value 1.01 | S. cerevisiae deletion strains, locus YKL190W, strain CNB1, stronger effect = lower value 1.01 | S. cerevisiae deletion strains, locus YKR001C, strain vps1, stronger effect = lower value 1.02 | S. cerevisiae deletion strains, locus YLR039C, strain RIC1, stronger effect = lower value 1.03 | S. cerevisiae deletion strains, locus YLR058C, strain SHM2, stronger effect = lower value 1.01 | S. cerevisiae deletion strains, locus YLR102C, strain apc9, stronger effect = lower value 1.02 | S. cerevisiae deletion strains, locus YLR113W, strain HOG1, stronger effect = lower value 1.01 | S. cerevisiae deletion strains, locus YLR262C, strain YPT6, stronger effect = lower value 1.05 | S. cerevisiae deletion strains, locus YLR268W, strain sec22, stronger effect = lower value 1.03 | S. cerevisiae deletion strains, locus YLR330W, strain CHS5, stronger effect = lower value 1.01 | S. cerevisiae deletion strains, locus YLR342W, strain FKS1 (second series), stronger effect = lower value 0.987 | S. cerevisiae deletion strains, locus YLR371W, strain rom2, stronger effect = lower value 1.01 | S. cerevisiae deletion strains, locus YLR418C, strain cdc73, stronger effect = lower value 1.04 | S. cerevisiae deletion strains, locus YML016C, strain PPZ1, stronger effect = lower value 1.01 | S. cerevisiae deletion strains, locus YML032C, strain rad52, stronger effect = lower value 1.02 | S. cerevisiae deletion strains, locus YML124C, strain tub3, stronger effect = lower value 1.03 | S. cerevisiae deletion strains, locus YMR078C, strain ctf18, stronger effect = lower value 1.04 | S. cerevisiae deletion strains, locus YMR223W, strain ubp8, stronger effect = lower value 1.01 | S. cerevisiae deletion strains, locus YMR263W, strain SAP30, stronger effect = lower value 1 | S. cerevisiae deletion strains, locus YMR307W, strain GAS1, stronger effect = lower value 0.996 | S. cerevisiae deletion strains, locus YNL067W, strain RPL9B, stronger effect = lower value 1 | S. cerevisiae deletion strains, locus YNL128W, strain TEP1, stronger effect = lower value 1.01 | S. cerevisiae deletion strains, locus YNL153C, strain GIM3, stronger effect = lower value 1 | S. cerevisiae deletion strains, locus YNL183C, strain NPR1, stronger effect = lower value 0.883 | S. cerevisiae deletion strains, locus YNL233W, strain BNI4, stronger effect = lower value 1.01 | S. cerevisiae deletion strains, locus YNL250W, strain rad50, stronger effect = lower value 1.02 | S. cerevisiae deletion strains, locus YNL271C, strain bni1, stronger effect = lower value 1.03 | S. cerevisiae deletion strains, locus YNL298W, strain CLA4, stronger effect = lower value 1.04 | S. cerevisiae deletion strains, locus YNL307C, strain MCK1, stronger effect = lower value 1.03 | S. cerevisiae deletion strains, locus YNL322C, strain KRE1, stronger effect = lower value 1.01 | S. cerevisiae deletion strains, locus YNR052C, strain pop2, stronger effect = lower value 1.03 | S. cerevisiae deletion strains, locus YOL006C, strain TOP1, stronger effect = lower value 1.03 | S. cerevisiae deletion strains, locus YOL012C, strain htz1 1.51 | S. cerevisiae deletion strains, locus YOL147C, strain pex11, stronger effect = lower value 1.02 | S. cerevisiae deletion strains, locus YOR061W, strain CKA2, stronger effect = lower value 1.01 | S. cerevisiae deletion strains, locus YOR069W, strain VPS5, stronger effect = lower value 1 | S. cerevisiae deletion strains, locus YOR136W, strain idh2, stronger effect = lower value 1.02 | S. cerevisiae deletion strains, locus YOR144C, strain elg1, stronger effect = lower value 1.02 | S. cerevisiae deletion strains, locus YOR184W, strain ser1, stronger effect = lower value 1.03 | S. cerevisiae deletion strains, locus YOR231W, strain MKK1, stronger effect = lower value 0.979 | S. cerevisiae deletion strains, locus YOR316C, strain cot1, stronger effect = lower value 1.02 | S. cerevisiae deletion strains, locus YPL055C, strain LGE1, stronger effect = lower value 1 | S. cerevisiae deletion strains, locus YPL241C, strain CIN2, stronger effect = lower value 1.01 | S. cerevisiae deletion strains, locus YPL256C, strain CLN2, stronger effect = lower value 0.941 | S. cerevisiae deletion strains, locus YPR119W, strain clb2, stronger effect = lower value 1.02 | S. cerevisiae deletion strains, locus YPR141C, strain kar3, stronger effect = lower value 1.03 | S. cerevisiae deletion strains, locus YPR163C, strain tif3, stronger effect = lower value 1.02 | S. cerevisiae deletion strains, locus YPR167C, strain met16, stronger effect = lower value 1.01 | S. cerevisiae deletion strains, strain wtn01, stronger effect = lower value 1.02 | S. cerevisiae strains, strain wild type, stronger effect = lower value 1
